Only some compounds are listed: those with a hit (about 2.3% of all), similar ones and a draw of the others.
AMA1 RON2 block – AMA1-RON2 (P. falciparum) interaction inhibition; AlphaScreen AMA1-biotinylated RON2 peptide binding; Potency, µM (series often up to 58.2 µM), without a hit: top-dose activity change, negative = inhibition, most hits filed as inhibitors; hit rate 0.2% among 360,000;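 further: 0% = vehicle wells and -100% = peptide control; nearly all actives have a fitted effect of over 45% in size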
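AMA1 (3D7) with his tag at 25 nM final met compounds first, then biotinylated RON2 peptide at 25 nM; detection used donor plus acceptor beads, 10 µg/mL apiece, read by AlphaScreen after 30 min at room temperature.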
AmpC no deterg – inhibitors of E. coli AmpC beta-lactamase without detergent; Potency, µM (highest dose often 57.1 µM), without a hit: at the highest dose activity change, negative = inhibition, hits mostly inhibitors; AID 485341; hit rate 0.52% among 330,000; AmpC nitrocefin hydrolysis, absorbance 480 nm, 0.0001% Triton;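 further: plate controls were no compound for no effect and no enzyme for full effect; nearly all actives have a fitted effect of over 20% in size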
Target sequence (P00811 whole entry, looked up): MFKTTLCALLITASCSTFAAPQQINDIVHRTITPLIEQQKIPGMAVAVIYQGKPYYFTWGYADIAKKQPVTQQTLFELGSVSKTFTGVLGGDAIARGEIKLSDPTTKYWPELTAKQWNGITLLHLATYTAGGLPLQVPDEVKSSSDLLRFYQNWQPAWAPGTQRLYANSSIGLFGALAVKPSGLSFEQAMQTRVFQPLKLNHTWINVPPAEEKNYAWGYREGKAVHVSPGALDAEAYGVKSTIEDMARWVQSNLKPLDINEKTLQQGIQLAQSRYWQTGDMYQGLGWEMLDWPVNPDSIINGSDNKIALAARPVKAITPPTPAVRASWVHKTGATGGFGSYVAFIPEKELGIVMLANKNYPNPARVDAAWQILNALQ
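20 mM phosphate pH 7.0 + 0.01% (detergent screen) or 0.0001% Triton X-100; 5.3 nM AmpC reagent; cpd preinc 15 min RT; nitrocefin (800 uM stock) to start; A480 q20 s × 4 min; Activity was normalised to no-enzyme and no-compound control wells.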
MARV entry inh – inhibitors of Marburg virus binding or cell entry. Marburg virus pseudotyped entry inhibition, cell reporter. Potency, µM (top dose mostly 37.8 µM), without a hit: at the top dose activity change, negative = inhibition, actives largely listed as inhibitors. hit rate 1.8% among 300,000; calls by dose curve; tested in HEK293 cells
AmpC inh detg – blocks E. coli AmpC beta-lactamase in detergent assay | Potency, µM (highest dose often 114 µM), inactives show at the top dose activity change, negative = inhibition, hits mostly inhibitors | AmpC hydrolysis of nitrocefin, absorbance 480 nm, 0.01% Triton | hit rate 0.041% among 370,000 | P00811;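 further: 0% = no-compound wells and -100% = no-enzyme wells; nearly all actives have a fitted effect of over 25% in size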
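AmpC (5.3 nM in the dispensed reagent) in 20 mM phosphate pH 7.0 with 0.01% (detergent screen) or 0.0001% Triton X-100 was preincubated with compounds for 15 min at room temperature. Nitrocefin was then added from an 800 uM solution, and hydrolysis was followed at 480 nm.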
LASV entry inh – inhibitors of Lassa virus binding or cell entry | Lassa virus pseudotype entry inhibition, cell reporter | Potency, µM (series often up to 37.9 µM), for inactives: at the top dose activity change, negative = inhibition, usual class: inhibitors | hit rate 1.2% among 300,000; calls by dose curve; tested in HEK293 cells; further: nearly all actives have a fitted effect of over 50% in size
* marks the source's active call; other numbers are inactive results; ? = inconclusive; . = no result given; ! = not active in a repeat; [ ] = dose if it differs, or a comment. Unless noted, the call rests on the fitted dose curve; in most records, active means well fitted curve in the direction sought with a large enough effect; inconclusive means small, poorly fitted or top-dose-only effect, or another doubt; inactive means no such curve, though single readings can be large; an effect the other way counts as inactive or inconclusive. Unless noted, on the % scale 0 is the no-effect control and ±100 the full control effect; potency means the concentration at half of the fitted maximal effect.

SMILES	AMA1 RON2 block	AmpC no deterg	MARV entry inh	AmpC inh detg	LASV entry inh
C=C(c1ccc(O)cc1)c1ccc(O)cc1	-8.9%	-55.9%	5.7%	-3.4%	1µM*
CC(=O)c1ccc2c(c1)C1C=CCC1C(C(=O)O)N2 (configuration not stated)	3.98µM*	9.6%	?	?	1.7%[46.1 µM]
CC1(C)S[C@@H]2[C@H](NC(=O)[C@H](N)c3ccccc3)C(=O)N2[C@H]1C(=O)OC1OC(=O)c2ccccc21 (some centres not stated)	105.0%	0.224µM*	.	63.1µM*	.
Cc1c(N/N=C(\C#N)C(=O)c2ccccc2)c(=O)n(-c2ccccc2)n1C	-9.7%	-14.8%	11.2µM*	-12.9%	?
OCC1(Cc2ccc(Cl)cc2)CCN(Cc2ccccc2F)CC1	0.0%	39.9%	?	-4.6%	-0.8%[46.1 µM]
COc1cccc([C@H]2Oc3ccc(OC)cc3C(=NOC[C@@H](C)[C@H](OCc3ccccc3)C(C)C)[C@H]2O)c1	.	.	10.0%[14.2 µM]	.	.
COc1ccc2c(CC(=O)OCC(=O)Nc3ccc(S(N)(=O)=O)cc3)coc2c1	-9.8%	10µM*	6.6%[46.1 µM]	-7.8%	27.0%[46.1 µM]
COc1ccc(-n2cc(CNC3CCN(C)CC3)c(-c3cccc(F)c3)n2)cc1	-8.8%	89.3%	3.16µM*	-7.2%	11.2µM*
OCC1(Cc2ccccc2)CCCN(Cc2cn[nH]c2-c2ccccc2)C1 (configuration not stated)	0.0%	-3.4%	?	5.7%	-13.5%
COc1ccccc1C(=O)NC(C)c1cccc2ccccc12 (configuration not stated)	13.6%	-27.2%	?	5.2%	-16.9%
CCOC(=O)c1ccc(NC(=O)C2CCCN(c3ccc(Sc4ccc(C)cc4)nn3)C2)cc1 (configuration not stated)	.	.	?	-6.1%	6.31µM*
CCCN(CCC)CCNC(=O)C1CCN(Cc2nc(-c3ccc(Cl)cc3)oc2C)CC1	-11.1%	12.3%	10.3µM*	3.8%	?
CCN(Cc1ccccc1)c1ccc(N=Nc2nn(C)c(C)c2[N+](=O)[O-])cc1	10µM*	28.9%	15.0%	?	16.6%
CC(C)C(=O)Nc1nc2cc3c(cc2s1)OCCO3	0.0%	-24.3%	?	4.2%	4.47µM*
CC(=O)C1=C(C)N(Cc2ccccc2)C(=O)N[C@H]1CCc1ccccc1	-2.5%	1.1%	?	-9.6%	11.6µM*
Cc1ccc(NC(=O)Cn2nnc(-c3nc(-c4ccc(Cl)cc4)no3)c2N)cc1C	.	.	.	12.3%	26.3%[46.1 µM]
CCNC(=S)N/N=C/c1cccc(/C=N/NC(=S)NCC)c1	32.6%	-1.8%	-14.0%[46.1 µM]	3.0%	6.4%
C=CCN1c2ccccc2[C@]23CCC(=O)N(CCCOC(C)C)C2=NC(C(=O)OC)=C(C(=O)OC)[C@H]13	.	.	-10.2%[14.2 µM]	.	.
CCOC(=O)c1cc(C#N)c(N2CCN(C(=O)c3cccc(C(F)(F)F)c3)CC2)nc1C(F)(F)F	1.2%	45.9%	5.01µM*	9.7%	1.78µM*
COc1cccc(NC(=O)Nc2ccc3nc(N4CCN(C)CC4)cc(C)c3c2)c1	.	.	.	7.0%	-11.9%[46.1 µM]
Clc1ccc2nc(-c3ccc(Cl)nc3)[nH]c2c1	-15.2%	-52.0%	7.94µM*	1.1%	?
COc1ccccc1/C=C/CN1CCCC(CCC(=O)NCc2ccccc2F)C1 (configuration not stated)	-8.0%	56.7%	6.31µM*	7.0%	?
COC1=C[C@H](C(=O)NC2CCN(Cc3ccccc3)CC2)[C@@]2(C)Cc3ccccc3[C@@H]2CC1=O	.	.	-18.2%[14.2 µM]	.	.
Cc1ccc2c(c1)C1C=CCC1C(C(=O)O)N2 (configuration not stated)	.	-36.1%	-35.3%	-15.7%	3.2%
Cc1nnc(NC(=O)c2cc3ccccc3o2)s1	-4.5%	-14.2%	10.6%[46.1 µM]	6.8%	10.4%[46.1 µM]
SMILES	AMA1 RON2 block	AmpC no deterg	MARV entry inh	AmpC inh detg	LASV entry inh
C[C@]1(c2cnc(Nc3ccccc3)s2)CCC(=O)O1	.	.	-10.4%[46.1 µM]	.	.
C[C@@]12C(=O)OC(=O)[C@]1(C)C1CCC2O1	39.3%	-14.7%	.	?	.
FC(F)(F)COc1nc(N2CCOCC2)nc(N(c2ccccc2)c2ccccc2)n1	-9.1%	66.7%	13µM*	?	?
CCN1CCN(S(=O)(=O)c2ccc(Cl)c(C(=O)Nc3ccccc3N3CCCCC3)c2)CC1	?	-7.8%	11.2µM*	?	?
Cc1ccc2[nH]c(C)c(/C=C/c3cc[n+](C)cc3)c2c1	-10.0%	28.6%	8.91µM*	-11.2%	3.16µM*
Cc1cccc(COCC(Cc2ccccc2)N2CCN(C(=O)c3cccc(C)c3)CCC2=O)c1 (configuration not stated)	4.4%	124.4%	-39.1%	-7.7%	7.31µM*
O=C(c1cc(COc2cccc(C(F)(F)F)c2)on1)N1CCCC1	-3.9%	.	.	.	.
Cc1cc(C)c2c(N)c3cccc(C)c3nc2n1	7.2%	-34.1%	3.66µM*	-8.0%	?
CC1Cc2ccccc2N1Cc1cccc([N+](=O)[O-])c1 (configuration not stated)	10µM*	-34.0%	?	-2.1%	-2.3%
CCn1cc(C(=O)NCCc2ccc(OC)c(OC)c2)c(=O)c2cc(S(=O)(=O)N3CCCCCC3)ccc21	.	.	-0.4%[46.1 µM]	3.4%	9.1%[46.1 µM]
COc1cccc(CNC(=O)CCC2CCCN(C(=O)c3cc4ccccc4o3)C2)c1 (configuration not stated)	11.5%	51.5%	11.2µM*	6.4%	?
Cc1cc(C)c(NC(=O)COC(=O)c2cccc3c2C(=O)c2ccccc2C3=O)c(C)c1	-28.0%	-41.2%	?	?	?
Cc1cc(C)c(NC(=O)CCn2c(=O)c3cccn3c3ccccc32)c(C)c1	.	.	.	0.5%	?
Cc1cc(C(=O)N/N=C/c2ccncc2)c(C)o1	17.0%	-11.9%	-12.7%	-4.7%	-4.9%
CCc1cccc(NC(=O)Nc2ccc(Oc3ccc4nc(NC(=O)OC)[nH]c4c3)cc2)c1	.	.	.	.	12.5µM*
O=C(O)c1ccc(N/N=C/c2ccc(-c3ccccc3)cc2)cc1	?	-49.2%	?	1.6%	?
CNCCC(Oc1ccccc1C)c1ccccc1 (configuration not stated)	.	.	14.1µM*	.	?
CN(c1cccc(NC(=O)c2ccc(N(C)S(=O)(=O)c3ccccc3)cc2)c1)S(C)(=O)=O	14.9%	-1.1%	16.4µM*	-2.2%	?
O=C(C1CCCN(S(=O)(=O)c2cccc3nonc23)C1)N1CCN(c2cccc(Cl)c2)CC1 (configuration not stated)	-2.1%	-2.3%	23.1µM*!	7.7%	4.9%[46.1 µM]
CCCCN(CCCC)CCNC(=O)Cn1nc(CC)n2c(cc3sc(C)cc32)c1=O	.	.	-6.3%[46.1 µM]	-2.7%	.
COc1ccc(OC)c(NC(=O)c2nnn(CC(=O)Nc3ccc(C(C)C)cc3)c2N)c1	.	.	.	-3.5%	?
CCCCCCCCCCCCCCCC(=O)NCCc1c[nH]c2ccccc12	1.6%	-15.5%	.	6.2%	.
Cc1cccc(N2CCN(c3cc(C)nc4c(-c5ccc(Cl)cc5)c(C)nn34)CC2C)c1 (configuration not stated)	.	.	.	-3.3%	-0.5%[46.1 µM]

Screening data as filed in PubChem BioAssay.
